The text below walks through data of PubChem BioAssay (EPA / NIEHS).

Test [1] can be described thus: ATG_PXRE_CIS: Attagene CIS-FACTORIAL HepG2 Assay for human Pregnane X Receptor Element (PXRE) (AID 2282957). The following applies: HepG2 Attagene CIS-FACTORIAL PXRE reporter, mRNA; actives raise or lower the signal. Summed up: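 HepG2 cells transiently transfected with cis-element-driven multiplexed reporter units; after 24 h chemical exposure, reporter mRNA measured by RT-PCR, 6-FAM labelling, HpaI digestion and capillary electrophoresis. Bidirectional fitting relative to DMSO.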

A short description of test [2]: ATG_RORE_CIS: Attagene CIS-FACTORIAL HepG2 Assay for human RAR-related Orphan Receptor Element (RORE) (AID 2282959). The following applies: HepG2 Attagene cis-factorial RORE reporter, mRNA; actives raise or lower the signal. Summed up:
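Transient MRTU transfection of human HepG2 liver cells (FuGene 6); 24 h compound exposure; TriZol RNA, oligo(dT) RT, PCR, FAM labeling, HpaI cut, CE fragment analysis. DMSO = negative control/baseline.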

Test [3] in a line: ATG_Sox_CIS: Attagene CIS-FACTORIAL HepG2 Assay for human SRY-box transcription factor (SOX) (AID 2282960). The settings on record: HepG2 Attagene cis-factorial SOX reporter, mRNA; actives raise or lower the signal. Summed up:
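Endogenous factor activity in human liver HepG2 cells carrying transfected cis-regulated reporter units. RNA taken 24 h post-dose, reverse-transcribed, PCR-amplified and sized by capillary electrophoresis. Gain or loss of signal fitted relative to DMSO.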

Test [4] deals with Transcription factor Sp1 (Homo sapiens) (UniProt P08047). Description: ATG_Sp1_CIS: Attagene CIS-FACTORIAL HepG2 Assay for human Specificity Protein 1 (Sp1) (AID 2282961). The following applies: HepG2 Sp1 cis-reporter transcription, actives raise or lower the signal. The method, boiled down:
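Transient MRTU-transfected HepG2, 24 h compound exposure. Total RNA → oligo(dT) RT → PCR of reporter → 6-FAM primer extension → HpaI digest → CE. Endpoint fitted both directions vs DMSO.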

Test [5] is described as follows: ATG_SREBP_CIS: Attagene CIS-FACTORIAL HepG2 Assay for human Sterol Regulatory Element Binding (SREBP) (AID 2282962). The settings on record: HepG2 Attagene cis-factorial SREBP reporter, mRNA; actives raise or lower the signal. The method, boiled down: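 mRNA induction of transfected cis-promoter reporters in HepG2 cells, 24 h post-dose. Detection: RT-PCR with 6-FAM-labelled products, HpaI digest, capillary electrophoresis. DMSO served as negative control and baseline.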

Test [6] concerns the target Signal transducer and activator of transcription 3 (Homo sapiens) (UniProt P40763). Briefly: ATG_STAT3_CIS: Attagene CIS-FACTORIAL HepG2 Assay for human Signal Transducer and Activator of Transcription 3 (STAT3) (AID 2282963). The following applies: HepG2, Attagene cis-factorial STAT3 reporter transcription; actives raise or lower the signal. The method, boiled down: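 HepG2 cells transiently transfected with cis-element-driven multiple reporter transcription units; after 24 h chemical exposure, reporter mRNA measured by RT-PCR, 6-FAM primer-extension labelling, HpaI digestion and capillary electrophoresis. Bidirectional fitting versus DMSO baseline.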

Test [7] is described as follows: ATG_TA_CIS: Attagene CIS-FACTORIAL HepG2 Assay for human TA Basal Promoter (AID 2282964). The settings on record: HepG2 Attagene CIS-factorial TA basal promoter reporter; actives raise or lower the signal. Summed up: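 Transient MRTU transfection of HepG2 preceded 24 h compound exposure. Reporter mRNA levels were then read by RT-PCR with capillary electrophoresis, and this background-control endpoint was fitted bidirectionally to DMSO.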

A short description of test [8]: ATG_TCF_b_cat_CIS: Attagene CIS-FACTORIAL HepG2 Assay for human T-Cell-Factor with beta-catenin (TCF/b-cat) (AID 2282965). The settings on record: HepG2 TCF/beta-catenin cis-reporter transcription, actives raise or lower the signal. Summed up: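 HepG2 cells transiently transfected with multiple cis-promoter-regulated reporter transcription units, so endogenous transcription factor activity is measured. Reporter mRNA read 24 hours after dosing by RT-PCR, fluorescent labelling and capillary electrophoresis; bidirectional fitting against DMSO.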

The nature of test [9]: ATG_TAL_CIS: Attagene CIS-FACTORIAL HepG2 Assay for human TAL Basal Promoter (AID 2282966).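 Also: background control endpoint measuring basal TAL promoter reporter mRNA not a specific factor.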 The settings on record: HepG2 Attagene cis-factorial TAL promoter reporter; actives raise or lower the signal. Summed up:
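HepG2 cells transiently transfected with multiplexed cis-promoter reporter units, dosed 24 h. Reporter mRNA quantified by RT-PCR, 6-FAM labelling, HpaI digestion and capillary electrophoresis; TAL basal promoter serves as background control, fitted bidirectionally versus DMSO.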

The nature of test [10]: ATG_TGFb_CIS: Attagene CIS-FACTORIAL HepG2 Assay for human Transforming Growth Factor (TGF) (AID 2282967). The settings on record: HepG2 Attagene CIS TGFb reporter, mRNA transcription; actives raise or lower the signal. Summed up:
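After a 24-hour incubation with compound, transfected HepG2 cells were lysed for RNA; reporter cDNA was amplified, fluorescently end-labeled and separated by CE. DMSO served as baseline for bidirectional fits.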

Test [11] in a line: ATG_VDRE_CIS: Attagene CIS-FACTORIAL HepG2 Assay for human Vitamin D Receptor Element (VDRE) (AID 2282968). The following applies: HepG2 VDRE cis-reporter transcription, actives raise or lower the signal. Summed up:
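HepG2 cells transiently transfected with cis-element reporter units, dosed 24 h; reporter mRNA measured by RT-PCR, 6-FAM labeling, HpaI digestion and capillary electrophoresis. Activity fitted bidirectionally against DMSO baseline.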

For test [12], the target named is Estrogen receptor (Homo sapiens) (UniProt P03372). Description: ATG_ERa_TRANS: Attagene TRANS-FACTORIAL HepG2 Assay for human Estrogen Receptor alpha (ERa) (AID 2282970; active = hit-call score of the fitted dose curve at least 0.9, where 1 is the maximum). The following applies: HepG2 Attagene TRANS ERa GAL4 reporter, mRNA. The method, boiled down:
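HepG2 cells transiently transfected with multiplexed GAL4-UAS reporter units read out chimeric NR-Gal4 activity. After 24 h compound exposure, reporter mRNA was quantified by RT-PCR, 6-FAM labeling, HpaI digestion and capillary electrophoresis, relative to DMSO.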

Test [13] concerns the target Steroid hormone receptor ERR1 (Homo sapiens) (UniProt P11474). Description: ATG_ERRa_TRANS: Attagene TRANS-FACTORIAL HepG2 Assay for human Estrogen-Related Receptor alpha (ERRa) (AID 2282971; active = hit-call score of the fitted dose curve at least 0.9, where 1 is the maximum). The following applies: HepG2 Attagene TRANS reporter, ERRa transactivation. The method, boiled down:
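HepG2 cells transiently transfected with GAL4-UAS reporter units and chimeric NR-Gal4 constructs; after 24 hour compound incubation, reporter mRNA quantified by RT-PCR, fluorescent labelling and capillary electrophoresis, gain of signal versus DMSO.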

In test [14] the target is X-box-binding protein 1 (Homo sapiens) (UniProt P17861). Description: ATG_Xbp1_CIS: Attagene CIS-FACTORIAL HepG2 Assay for human X-box Binding Protein 1 (XBP1) (AID 2282972). The settings on record: HepG2 XBP1 cis-element reporter, Attagene multiplex; actives raise or lower the signal. The method, boiled down:
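Fluorescence-labelled cDNA fragments from reporter transcripts, separated by capillary electrophoresis, give the signal. Source: HepG2 cells transfected with promoter-driven reporter units, harvested 24 h post-dose. DMSO served as reference for bidirectional curve fitting.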

Test [15] is described as follows: ATG_M_19_TRANS: Attagene TRANS-FACTORIAL HepG2 Assay for M19 Transcription Factor (Internal Marker) (AID 2282974; active = hit-call score of the fitted dose curve at least 0.9, where 1 is the maximum). The settings on record: HepG2 Attagene TRANS-FACTORIAL M19 internal marker reporter. Summed up:
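Fluorescence of 6-FAM-labelled reporter cDNA fragments, separated by capillary electrophoresis, served as the readout. These derived from HepG2 cells carrying transfected GAL4-UAS reporter units after 24 h dosing, with DMSO as negative control.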

Test [16] deals with Estrogen-related receptor gamma (Homo sapiens) (UniProt P62508). Description: ATG_ERRg_TRANS: Attagene TRANS-FACTORIAL HepG2 Assay for human Estrogen-Related Receptor gamma (ERRg) (AID 2282977; active = hit-call score of the fitted dose curve at least 0.9, where 1 is the maximum;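 also: hits increase reporter signal over DMSO so potencies reflect activators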). The settings on record: HepG2 Attagene TRANS reporter, ERRg transactivation. The method, boiled down: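 Transient HepG2 transfectants, 24 h compound exposure, GAL4-UAS reporter mRNA by RT-PCR/6-FAM labelling/capillary electrophoresis; positive direction vs DMSO.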
Estrogen-related receptor gamma (Homo sapiens), sequence (P62508 whole entry, looked up, the tested form may be a part): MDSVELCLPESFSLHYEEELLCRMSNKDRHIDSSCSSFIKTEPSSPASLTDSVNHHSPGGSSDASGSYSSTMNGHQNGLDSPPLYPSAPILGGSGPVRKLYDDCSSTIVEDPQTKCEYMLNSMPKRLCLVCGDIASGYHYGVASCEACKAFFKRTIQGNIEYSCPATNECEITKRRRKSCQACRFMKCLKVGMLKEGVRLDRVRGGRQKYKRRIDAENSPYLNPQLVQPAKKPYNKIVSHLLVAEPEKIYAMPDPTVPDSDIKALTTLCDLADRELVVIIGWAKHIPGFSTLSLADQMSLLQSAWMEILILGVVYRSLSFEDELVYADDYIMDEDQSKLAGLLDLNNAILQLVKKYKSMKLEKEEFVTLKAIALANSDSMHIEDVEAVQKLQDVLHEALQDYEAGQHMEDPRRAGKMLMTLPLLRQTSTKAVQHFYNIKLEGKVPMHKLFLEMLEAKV

A short description of test [17]: ATG_PPRE_CIS: Attagene CIS-FACTORIAL HepG2 Assay for human Peroxisome Proliferator-activated Response Element (PPRE) (AID 2282958). The following applies: HepG2 PPRE cis-element reporter, Attagene transcription factor profiling; actives raise or lower the signal. The method, boiled down: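 HepG2, transient MRTU transfection (cis promoter elements, endogenous TFs). 24 h dosing. RNA → oligo(dT) RT → PCR → 6-FAM primer extension → HpaI digest → CE. Bidirectional fit vs DMSO.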

Test [18] has as its target Nuclear receptor subfamily 1 group I member 3 (Homo sapiens) (UniProt Q14994). Description: ATG_CAR_TRANS: Attagene TRANS-FACTORIAL HepG2 Assay for human Constitutive Androstane Receptor (CAR) (AID 2282969; active = hit-call score of the fitted dose curve at least 0.9, where 1 is the maximum;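 also: activators raise reporter mRNA above DMSO so AC50 marks induction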). The settings on record: HepG2 Attagene TRANS-FACTORIAL CAR reporter. Summed up: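 HepG2 cells transiently transfected with multiplexed GAL4-UAS reporter units expressing chimeric NR-Gal4 proteins; compound exposure 24 h. Reporter mRNA measured by RT-PCR, 6-FAM labelling, HpaI digestion and capillary electrophoresis; gain-of-signal fitted against DMSO baseline.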

Test [19] is described as follows: ATG_GAL4_TRANS: Attagene TRANS-FACTORIAL HepG2 Assay for GAL4 (Internal Marker) (AID 2282976; active = hit-call score of the fitted dose curve at least 0.9, where 1 is the maximum). The following applies: HepG2 Attagene TRANS GAL4 internal marker reporter. The method, boiled down: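 Background-control readout: GAL4-UAS reporter transcript in transiently transfected HepG2 cells after 24 h compound exposure. Measured by RT-PCR, 6-FAM primer extension, HpaI digest and capillary electrophoresis; gain-of-signal fit versus DMSO.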

In test [20] the target is Glucocorticoid receptor (Homo sapiens) (UniProt P04150). Briefly: ATG_GR_TRANS: Attagene TRANS-FACTORIAL HepG2 Assay for human Glucocorticoid Receptor (GR) (AID 2282978; active = hit-call score of the fitted dose curve at least 0.9, where 1 is the maximum;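 also: activators score as hits since higher reporter transcript over DMSO is fitted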). The settings on record: HepG2 Attagene TRANS GR reporter, mRNA transcription. Summed up:
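Fluorescent capillary-electrophoresis quantitation of reporter mRNA is the readout, taken 24 h after dosing human HepG2 cells carrying transiently transfected GAL4-UAS reporter units activated by chimeric NR-GAL4 fusions; activity scored as induction over DMSO.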

“And” between values parts separate entries of the source, which are not always exact repeats. Equal values may be shown once. Records with an inconclusive call do not appear. The source made the active and inactive calls. The calls were made as follows, unless noted: active = hit-call score of the fitted dose curve at least 0.9, where 1 is the maximum; inactive = score below 0.9.

Signal transducer and activator of transcription 3 (Homo sapiens), sequence (P40763 whole entry, looked up): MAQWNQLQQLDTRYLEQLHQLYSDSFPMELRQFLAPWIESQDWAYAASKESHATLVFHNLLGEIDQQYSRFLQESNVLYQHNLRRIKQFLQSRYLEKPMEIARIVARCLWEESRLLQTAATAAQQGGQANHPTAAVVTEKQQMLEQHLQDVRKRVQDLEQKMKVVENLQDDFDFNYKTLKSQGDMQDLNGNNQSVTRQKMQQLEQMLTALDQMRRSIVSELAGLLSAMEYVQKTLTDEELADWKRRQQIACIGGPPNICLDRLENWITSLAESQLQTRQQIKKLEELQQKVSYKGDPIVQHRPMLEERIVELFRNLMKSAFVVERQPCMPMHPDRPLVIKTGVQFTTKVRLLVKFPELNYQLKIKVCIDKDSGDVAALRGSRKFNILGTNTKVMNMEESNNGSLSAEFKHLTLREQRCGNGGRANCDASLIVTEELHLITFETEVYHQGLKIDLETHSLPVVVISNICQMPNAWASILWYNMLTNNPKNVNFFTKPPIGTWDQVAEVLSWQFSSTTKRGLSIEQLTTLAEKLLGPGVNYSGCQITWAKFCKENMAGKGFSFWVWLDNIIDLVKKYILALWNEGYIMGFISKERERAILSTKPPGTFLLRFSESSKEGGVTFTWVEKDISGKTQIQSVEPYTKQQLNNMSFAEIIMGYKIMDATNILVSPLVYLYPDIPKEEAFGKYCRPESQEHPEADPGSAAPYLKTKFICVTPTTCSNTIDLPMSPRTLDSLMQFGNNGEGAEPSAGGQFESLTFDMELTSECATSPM
X-box-binding protein 1 (Homo sapiens), sequence (P17861 whole entry, looked up, the tested form may be a part): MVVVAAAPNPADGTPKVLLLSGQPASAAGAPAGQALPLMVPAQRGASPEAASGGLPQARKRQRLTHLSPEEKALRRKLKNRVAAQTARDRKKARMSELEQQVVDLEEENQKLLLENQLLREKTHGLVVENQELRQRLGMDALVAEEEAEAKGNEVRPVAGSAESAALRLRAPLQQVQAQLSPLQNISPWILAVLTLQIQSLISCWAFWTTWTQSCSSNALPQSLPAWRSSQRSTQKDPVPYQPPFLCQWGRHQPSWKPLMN
Estrogen receptor (Homo sapiens), sequence (P03372 whole entry, looked up, the tested form may be a part): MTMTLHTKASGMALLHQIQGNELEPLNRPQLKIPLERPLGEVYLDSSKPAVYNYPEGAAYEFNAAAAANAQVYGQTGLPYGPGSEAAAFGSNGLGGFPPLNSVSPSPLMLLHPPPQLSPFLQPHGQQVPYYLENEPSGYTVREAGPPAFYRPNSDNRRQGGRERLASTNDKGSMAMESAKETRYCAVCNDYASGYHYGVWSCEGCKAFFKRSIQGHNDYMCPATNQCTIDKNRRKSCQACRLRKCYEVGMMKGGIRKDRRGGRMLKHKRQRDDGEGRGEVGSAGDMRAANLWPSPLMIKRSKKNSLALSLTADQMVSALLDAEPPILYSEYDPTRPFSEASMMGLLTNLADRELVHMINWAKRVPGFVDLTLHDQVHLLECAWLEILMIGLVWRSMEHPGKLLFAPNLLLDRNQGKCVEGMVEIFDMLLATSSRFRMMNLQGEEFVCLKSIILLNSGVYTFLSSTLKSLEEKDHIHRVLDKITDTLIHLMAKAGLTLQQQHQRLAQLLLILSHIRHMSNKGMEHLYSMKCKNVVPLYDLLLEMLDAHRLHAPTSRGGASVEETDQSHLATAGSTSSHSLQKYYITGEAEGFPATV
Nuclear receptor subfamily 1 group I member 3 (Homo sapiens), sequence (Q14994 whole entry, looked up, the tested form may be a part): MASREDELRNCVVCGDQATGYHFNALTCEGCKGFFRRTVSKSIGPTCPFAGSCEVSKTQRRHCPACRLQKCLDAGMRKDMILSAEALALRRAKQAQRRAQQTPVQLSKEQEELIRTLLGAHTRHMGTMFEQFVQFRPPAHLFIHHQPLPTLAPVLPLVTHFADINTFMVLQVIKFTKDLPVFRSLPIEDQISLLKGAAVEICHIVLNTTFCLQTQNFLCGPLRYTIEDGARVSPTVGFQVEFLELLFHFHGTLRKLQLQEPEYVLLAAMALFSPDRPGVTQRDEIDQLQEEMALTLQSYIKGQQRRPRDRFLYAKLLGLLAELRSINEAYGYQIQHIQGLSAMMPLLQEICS
Glucocorticoid receptor (Homo sapiens), sequence (P04150 whole entry, looked up, the tested form may be a part): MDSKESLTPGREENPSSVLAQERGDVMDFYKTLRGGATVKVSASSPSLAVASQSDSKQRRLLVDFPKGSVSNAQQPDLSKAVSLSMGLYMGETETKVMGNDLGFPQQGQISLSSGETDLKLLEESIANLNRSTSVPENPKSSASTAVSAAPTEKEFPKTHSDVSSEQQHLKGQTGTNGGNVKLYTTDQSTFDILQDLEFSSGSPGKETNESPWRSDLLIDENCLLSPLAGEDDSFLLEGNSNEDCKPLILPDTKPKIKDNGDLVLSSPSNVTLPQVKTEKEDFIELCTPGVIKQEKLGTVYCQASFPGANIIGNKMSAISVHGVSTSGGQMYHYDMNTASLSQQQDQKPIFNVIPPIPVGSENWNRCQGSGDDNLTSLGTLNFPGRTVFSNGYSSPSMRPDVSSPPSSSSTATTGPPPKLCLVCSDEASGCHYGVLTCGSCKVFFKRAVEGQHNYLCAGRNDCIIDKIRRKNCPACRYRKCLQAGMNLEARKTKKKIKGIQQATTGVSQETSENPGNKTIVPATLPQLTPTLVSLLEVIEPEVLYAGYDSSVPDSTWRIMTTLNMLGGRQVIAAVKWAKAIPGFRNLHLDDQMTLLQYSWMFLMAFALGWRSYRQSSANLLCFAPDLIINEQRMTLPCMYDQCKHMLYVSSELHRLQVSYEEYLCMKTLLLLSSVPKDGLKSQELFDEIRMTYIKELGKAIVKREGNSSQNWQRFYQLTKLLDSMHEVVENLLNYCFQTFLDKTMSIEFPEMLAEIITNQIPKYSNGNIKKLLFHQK
Steroid hormone receptor ERR1 (Homo sapiens), sequence (P11474 whole entry, looked up, the tested form may be a part): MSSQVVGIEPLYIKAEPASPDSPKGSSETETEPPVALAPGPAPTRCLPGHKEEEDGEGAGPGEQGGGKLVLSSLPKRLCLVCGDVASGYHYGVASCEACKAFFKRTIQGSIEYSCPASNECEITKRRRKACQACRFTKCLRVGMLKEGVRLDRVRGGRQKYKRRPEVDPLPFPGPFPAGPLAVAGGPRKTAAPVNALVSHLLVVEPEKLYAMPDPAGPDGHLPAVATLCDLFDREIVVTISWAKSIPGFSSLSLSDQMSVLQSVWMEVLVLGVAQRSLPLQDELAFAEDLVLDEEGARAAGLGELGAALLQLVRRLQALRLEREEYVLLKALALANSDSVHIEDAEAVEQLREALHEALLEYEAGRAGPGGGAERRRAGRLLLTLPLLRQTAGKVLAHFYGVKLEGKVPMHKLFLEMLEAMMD
Transcription factor Sp1 (Homo sapiens), sequence (P08047 whole entry, looked up): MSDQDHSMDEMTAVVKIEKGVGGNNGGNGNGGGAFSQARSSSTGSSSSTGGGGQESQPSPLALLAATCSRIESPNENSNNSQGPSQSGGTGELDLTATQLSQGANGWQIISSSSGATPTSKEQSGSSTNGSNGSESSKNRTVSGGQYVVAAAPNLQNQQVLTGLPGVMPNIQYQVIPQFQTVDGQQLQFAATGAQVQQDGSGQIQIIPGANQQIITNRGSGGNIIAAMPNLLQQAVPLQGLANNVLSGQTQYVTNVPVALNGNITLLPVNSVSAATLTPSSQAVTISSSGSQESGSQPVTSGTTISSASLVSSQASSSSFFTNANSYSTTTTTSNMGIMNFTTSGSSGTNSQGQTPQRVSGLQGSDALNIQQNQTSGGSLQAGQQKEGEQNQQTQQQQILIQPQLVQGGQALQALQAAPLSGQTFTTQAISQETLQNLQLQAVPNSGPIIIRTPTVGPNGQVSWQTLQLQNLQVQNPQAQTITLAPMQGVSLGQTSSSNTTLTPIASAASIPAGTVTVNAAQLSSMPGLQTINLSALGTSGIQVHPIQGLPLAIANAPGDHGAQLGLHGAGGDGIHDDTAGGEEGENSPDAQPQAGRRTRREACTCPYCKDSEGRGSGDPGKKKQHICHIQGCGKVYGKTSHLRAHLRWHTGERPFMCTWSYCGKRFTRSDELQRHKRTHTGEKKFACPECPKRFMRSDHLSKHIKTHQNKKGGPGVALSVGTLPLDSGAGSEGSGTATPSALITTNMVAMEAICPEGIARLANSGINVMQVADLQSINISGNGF

Take `CC1CCC(C(=O)O)CC1` (centres undefined): the compound was called inactive in [1], in test [2], in [3], in test [4], in test [5] and in test [6]. The call in test [7], in test [8], in [9], in [10], in test [11] and in [12] was inactive. Also, the result in test [13], in test [14], in [15] and in test [16] was inactive.
With `O=c1cc(-c2ccccc2)oc2ccc3ccccc3c12`, the half-maximal activity concentration (AC50) – broadly, the concentration giving half of the maximal activity seen – in [1] is 1.08 µM (active) and 2.24 µM (active). In addition, the compound was classed as inactive in test [17], in test [2], in test [3], in [5], in [6] and in test [7]. Also, the compound was classed as inactive in test [8], in test [9], in test [10], in test [11], in [18] and in [14]. For the same compound, the call in [15] and in test [16] was inactive.
For `O=C(OC(=O)C(F)(F)C(F)(F)F)C(F)(F)C(F)(F)F`, the result in test [1], in [17], in test [2], in [3], in [5] and in [6] was inactive. The result in [7], in test [8], in [9], in test [10], in test [11] and in test [12] was inactive. The compound was called inactive in test [14], in test [15] and in test [19].
`Oc1c(Cl)cc(Cl)cc1Sc1cc(Cl)cc(Cl)c1O`: the AC50 was 3.03 µM (active) in test [1]; 1.52 µM (active) in [17]; 2.56 µM (active) in test [2]; 3.4 µM (active) in test [11]; 1.45 µM (active) in [14]. The result in test [3], in test [6], in [7], in [9], in test [10] and in [12] was inactive. Also, the outcome in test [16] and in test [20] was inactive.
